Measurements: the supplement of paper PMC6522484
± gives the standard deviation of the averaged measurements.

Columns and labels:
DLD1 [1] = assay: cell viability (CellTiter-Glo) relative to plate median (fraction of plate median); higher = more viable cells; conditions: 5 µM; treatment time 24 h; reporter: 7TFP
Summary of the method: (§1)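 Colorectal cancer lines with stably integrated lentiviral TCF/Wnt firefly luciferase reporters received library compounds at a final 5 µM, 24 h after seeding into 384-well plates, for a 24 h exposure. Reported figures are plate-median-normalised firefly luciferase or CellTiterGlo luminescence per well. They average two independent replicates.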

HCT116 = assay: as above; conditions: 5 µM; treatment time 24 h; reporter: TCF4/Wnt
Summary of the method: as §1

SW480 [2] = assay: as above; conditions: 5 µM; treatment time 24 h; reporter: 7TFP
Summary of the method: as §1

DLD1 [3] = assay: TCF/Wnt firefly luciferase reporter signal relative to plate median (fraction of plate median); higher = higher Wnt reporter signal; conditions: 5 µM; treatment time 24 h; reporter: 7TFP
Summary of the method: as §1

SW480 [4] = assay: as above; conditions: 5 µM; treatment time 24 h; reporter: 7TFP
Summary of the method: as §1

Structure (SMILES) | cell viability (DLD1 [1]) | cell viability (HCT116) | cell viability (SW480 [2]) | TCF/Wnt firefly luciferase reporter signal (DLD1 [3]) | TCF/Wnt firefly luciferase reporter signal (SW480 [4])
O=C1C=C2CC3(O)COc4c(ccc(O)c4O)C3=C2C=C1O (stereo not given) | 0.988 ± 0.073 | 1.04 ± 0.065 | 1.06 ± 0.13 | 0.943 ± 0.081 | 1.05
CN[C@H]1CC[C@@H](c2ccc(Cl)c(Cl)c2)c2ccccc21 | 0.713 ± 0.26 | 0.386 ± 0.052 | 0.934 ± 0.22 | 0.796 ± 0.23 | 0.675 ± 0.15
O=C(C1CCCCC1)N1CC(=O)N2CCc3ccccc3C2C1 (stereo not given) | 0.9955 ± 0.0064 | 0.984 ± 0.037 | 0.98 ± 0.042 | 1.02 ± 0.034 | 0.918 ± 0.12
C=CC(C1=CC(=O)C(OC)=CC1=O)c1ccc(OC)cc1 (stereo not given) | 1.06 ± 0.035 | 1.13 ± 0.085 | 1.03 ± 0.054 | 0.988 ± 0.059 | 1 ± 0.11
